Compounds with a hit are over-represented: about 10% of the library has one in this group of screens.
NIH3T3 tox – kills NIH 3T3 cells. NIH 3T3 viability, CellTiter-Glo ATP luminescence, 48-72 h. 94,000 tested, 4.3% active. Potency, µM (top dose mostly 96.7 µM), for the others: at the highest dose activity change, negative = cytotoxicity, most hits filed as inhibitors. AID 1345082; further: on the % scale 0 is the no-effect control and ±100 the full control effect; nearly all actives have a fitted effect of over 55% in size
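Cytotoxicity is measured as loss of cellular ATP: NIH 3T3 cells (400/well) are exposed to compound for 48 or 72 hr at 37 °C, then CellTiter-Glo luminescence is imaged after 10 min at room temperature.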
hNpr1 antagonist – antagonists of human natriuretic peptide receptor Npr1; P16066; HEK293 hNpr1 GloSensor cGMP, ANP-stimulated luminescence; Potency, µM (series often up to 46.3 µM), for the others: at the highest dose activity change, negative = inhibition, hits mostly inhibitors; 76,000 tested, 1.6% active; AID 1347048; calls by dose curve; further: on the % scale 0 is the no-effect control and ±100 the full control effect; nearly all actives have a fitted effect of over 60% in size
Target sequence (P16066 whole entry, looked up): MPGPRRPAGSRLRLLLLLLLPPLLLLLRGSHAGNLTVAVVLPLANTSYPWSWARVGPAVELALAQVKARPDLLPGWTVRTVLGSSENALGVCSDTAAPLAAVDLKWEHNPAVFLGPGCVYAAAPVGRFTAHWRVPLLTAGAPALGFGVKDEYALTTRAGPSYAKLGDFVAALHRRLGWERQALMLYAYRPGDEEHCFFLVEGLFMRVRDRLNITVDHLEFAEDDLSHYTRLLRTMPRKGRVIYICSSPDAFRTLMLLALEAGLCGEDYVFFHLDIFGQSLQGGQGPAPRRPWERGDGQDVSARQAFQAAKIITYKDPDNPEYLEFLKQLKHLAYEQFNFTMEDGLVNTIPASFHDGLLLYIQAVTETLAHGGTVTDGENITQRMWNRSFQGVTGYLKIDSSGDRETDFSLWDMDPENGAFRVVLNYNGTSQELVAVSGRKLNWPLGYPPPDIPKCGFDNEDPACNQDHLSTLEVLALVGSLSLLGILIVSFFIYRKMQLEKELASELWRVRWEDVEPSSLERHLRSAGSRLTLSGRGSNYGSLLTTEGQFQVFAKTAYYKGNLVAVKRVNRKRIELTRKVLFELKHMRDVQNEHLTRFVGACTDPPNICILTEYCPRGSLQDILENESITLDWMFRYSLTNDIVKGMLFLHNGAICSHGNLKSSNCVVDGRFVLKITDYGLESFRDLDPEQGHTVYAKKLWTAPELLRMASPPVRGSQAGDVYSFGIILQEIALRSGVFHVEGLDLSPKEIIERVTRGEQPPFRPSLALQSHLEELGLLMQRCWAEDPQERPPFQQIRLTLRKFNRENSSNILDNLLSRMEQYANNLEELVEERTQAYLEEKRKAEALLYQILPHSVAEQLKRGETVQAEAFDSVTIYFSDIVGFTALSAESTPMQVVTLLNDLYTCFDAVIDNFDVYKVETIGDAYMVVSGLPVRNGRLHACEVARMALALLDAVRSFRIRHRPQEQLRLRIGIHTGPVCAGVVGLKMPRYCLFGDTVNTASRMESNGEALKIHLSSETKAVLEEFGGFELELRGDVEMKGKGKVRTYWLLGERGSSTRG
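HEK293 cells stably expressing human Npr1 and cGMP GloSensor pGS-40F, loaded 2 h with 2% GloSensor reagent, given compound 30 min at room temperature. Luminescence read before and 20 min after 0.1 nM hNppA.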
GPT2 inhibitor – blocks human glutamate pyruvate transaminase 2; Recombinant GPT2, coupled pyruvate oxidase/HRP Amplex Red fluorescence; Potency, µM (titrated, usually from 57.7 µM), for the others: top-dose activity change, negative = inhibition, most hits filed as inhibitors; 100,000 tested, 0.25% active; AID 1671188; further: on the % scale 0 is the no-effect control and ±100 the full control effect; nearly all actives have a fitted effect of over 60% in size
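Recombinant GPT2 (10ng/uL) with 250uM a-KG and 2mM L-alanine, 30 min at room temperature, in HEPES pH 7.5 buffer. Pyruvate detected by pyruvate oxidase/HRP/Amplex Red fluorescence after 30 min in the dark; AOA (50uM) as positive control.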
HEK cytotox – kills HEK 293 cells | Potency, µM (series often up to 115 µM), without a hit: at the top dose activity change, negative = cytotoxicity, actives largely listed as inhibitors | HEK 293 viability, ATP luminescence (CellTiter-Glo), 48-72 h | 94,000 tested, 6.6% active; further: on the % scale 0 is the no-effect control and ±100 the full control effect; nearly all actives have a fitted effect of over 60% in size
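HEK 293 seeded at 250 cells/well receive compound via pintool. After 48 or 72 hr at 37 degree Celsius, 5% CO2 and 95% humidity, CellTiter-Glo is dispensed and luminescence read following 10 min at room temperature.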
FLuc inh-1 – inhibitors of firefly (Photinus pyralis) luciferase; Potency, µM (titrated, usually from 115 µM), actives largely listed as inhibitors; 76,000 tested, 2.5% active; purified P. pyralis luciferase, luminescence, biochemical; AID 1347043; P08659; further: on the % scale 0 is the no-effect control and ±100 the full control effect; nearly all actives have a fitted effect of over 65% in size
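FLuc 10nM, D-luciferin 10uM, ATP 10uM, Mg acetate 10mM, Tris acetate pH 7.5, Tween/BSA; cpd qHTS; enzyme added last; CCD luminescence.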
FLuc SDR no ATP – binders stabilizing firefly luciferase, without ATP; Purified FLuc-C-HiBiT, Nano-Glo HiBiT luminescence, no ATP; Potency, µM (titrated, usually from 32.7 µM), without a hit: at the top dose activation (signal gain), usual class: activators; AID 1963318; shares compounds with FLuc inh-1; 1,300 tested, 7.8% active; further: nearly all actives have a fitted effect of over 55% in size
FLuc SDR ATP – binders stabilizing firefly luciferase, plus ATP | shares compounds with FLuc inh-1 | AID 1963319 | Potency, µM (series often up to 32.7 µM), without a hit: at the top dose activation (gain of signal), usual class: activators | purified FLuc-C-HiBiT + ATP, HiBiT complementation luminescence | 1,300 tested, 8.7% active;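 further: signal reports ligand binding via conformational change of the enzyme rather than luciferase catalysis; % of control where 0% means no effect; nearly all actives have a fitted effect of over 55% in size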
FLuc inh-2 – firefly luciferase enzyme inhibition. purified FLuc-C-HiBiT enzyme, luciferin luminescence. Potency, µM (doses to about 32.7 µM), without a hit: at the highest dose activity change, negative = inhibition, hits mostly inhibitors. 1,300 tested, 42% active. shares compounds with FLuc inh-1; further: on the % scale 0 is the no-effect control and ±100 the full control effect; nearly all actives have a fitted effect of over 70% in size
* marks the source's active call; other numbers are inactive results; i = inactive; ? = inconclusive; · = not tested or not shown; [ ] = another dose, or the depositor's remark. Unless noted, the call rests on the fitted dose curve; in most records, active means well fitted curve in the direction sought with a large enough effect; inconclusive means small, poorly fitted or top-dose-only effect, or another doubt; inactive means no such curve, though single readings can be large; an effect the other way counts as inactive or inconclusive. Potency means the concentration at half of the fitted maximal effect.

SMILES | NIH3T3 tox | hNpr1 antagonist | GPT2 inhibitor | HEK cytotox | FLuc inh-1 | FLuc SDR no ATP | FLuc SDR ATP | FLuc inh-2
Cc1noc2c(NCCN3CCOCC3)cc(-c3cccc(C(F)(F)F)c3)nc12 | ? | 0%[70.6 µM] | -11%[88.5 µM] | ? | i | · | · | ·
O=C(c1cccc(F)c1)N1CCC(Cc2nc(-c3cnccn3)no2)CC1 | -20% | -2% | -7% | -23% | i | · | · | ·
COc1cccc(CN2CCc3nc(C(=O)Nc4nc(C)cs4)oc3CC2)c1 | ? | -20%[70.6 µM] | -2%[88.5 µM] | ? | 7.1µM* | ? | 17%[49.3 µM] | ?
CC(C)NC(=O)c1ccc2oc(-c3ccccn3)nc2c1 | -29% | · | i | ? | · | · | · | ·
Cc1cc(C)cc(Nc2nc(-c3ccccc3F)no2)c1 | 45µM* | ? | i | 40µM* | 1.6µM* | 16% | 14% | 6.2µM*
COc1ccc(OC)c(CN2CCOc3ccc(C(=O)NCc4ccc(C)cc4)cc3C2)c1 | ? | -15% | i | ? | i | 13% | 9% | -1%
Cc1ccc(C2Cn3nnc(-c4noc(-c5ccc[nH]5)n4)c3CO2)cc1 (configuration not stated) | -16% | -4% | i | -20% | i | · | · | ·
COc1ccc(C2Cn3nnc(C(=O)N4CCN(C(=O)c5ccccc5Cl)CC4)c3CO2)cc1 (configuration not stated) | ? | ? | -11% | ? | i | · | · | ·
CCOC(=O)CNC(=O)N1CCC2(CC1)N(Cc1ccccc1)C(=O)CS2(=O)=O | -13% | · | i | -3% | · | · | · | ·
COc1cccc2cc(C(=O)Nc3ccc(C)cc3)c(=O)oc12 | · | · | · | · | · | 28% | 20% | ?
CCN1c2cc(C(=O)Nc3ccc4c(c3)OCCO4)ccc2C(=O)N2CCCCCC21 (configuration not stated) | ? | ? | i | 18µM* | 11µM* | 21% | 18% | ?
CN1CCCC1COc1ccc2c(n1)CN(Cc1ccc(F)cc1)C(=O)CO2 (configuration not stated) | ? | 1%[70.6 µM] | -23%[88.5 µM] | -16%[172 µM] | i | · | · | ·
Cc1noc(-c2cccn3c(CNC(=O)c4ccc(C(C)(C)C)cc4)nnc23)n1 | -30% | -21% | i | ? | 7.9µM* | ? | ? | 9.9µM*
O=C(Nc1ccc(F)c(F)c1)C1CCN(C(=O)c2ncn3c2COC(c2ccccc2)C3)CC1 (configuration not stated) | -2% | ? | 2% | -3% | 1µM* | 12% | 0.56µM* | 0.99µM*
CCCCn1c(=O)c(C(=O)NCCCc2ccccc2)nc2cccnc21 | ? | · | -22% | ? | · | · | · | ·
CCOC(=O)C1CCN(C(=O)c2ccc3nnc(C(C)(C)C)n3c2)CC1 | -26% | · | i | -22% | · | · | · | ·
O=C(O)c1ccccc1-c1noc(-c2ccccc2F)n1 | · | · | · | · | · | 27% | ? | ?
CCC(=O)Nc1cc2nn(-c3ccc(C)cc3)nc2cc1C | · | · | · | · | · | ? | ? | 0.39µM*
COc1nc2nc(CC3CC3)n(C)c2cc1-c1ccnc(C)c1 | ? | -4%[70.6 µM] | -6%[88.5 µM] | ? | i | · | · | ·
O=C(NC1CCN(C(=O)c2ccc(-c3cccs3)cc2)CC1)c1cccc(Cl)c1 | ? | · | i | ? | · | · | · | ·
Cc1ccc(C(=O)N2CCC3(CC2)COc2ccccc2C(=O)N3)cc1 | -12% | 20% | i | -24% | i | · | · | ·
Cc1cc(-c2cc3c(cn2)CN(Cc2ccccc2O)CCN3)ccn1 | ? | ? | -5%[88.5 µM] | ? | 5.6µM* | 21%[49.3 µM] | 13%[49.3 µM] | ?
CC1CCCN(c2ncnc3c2cnn3-c2ccc(F)cc2)C1 (configuration not stated) | · | · | · | · | · | 2.2µM* | ? | 0.7µM*
O=C(Nc1ccccc1)c1nc2c(o1)CCN(CC1CC1)CC2 | -17%[138 µM] | -26%[70.6 µM] | -1%[88.5 µM] | ? | 2.2µM* | 19%[49.3 µM] | 20%[49.3 µM] | ?
O=C(Cc1ccc(F)cc1)Nc1cc(-c2ccccn2)nn1-c1ccccc1 | -23% | · | 2% | ? | · | · | · | ·
COc1cccc(CNC(=O)C2CCN(C(=O)c3ccc(-c4ccccc4OC)cc3)CC2)c1 | ? | · | i | ? | · | · | · | ·
Cc1nc(-c2cccc(Cl)c2)n(CC(=O)NC(C)C)c(=O)c1CCO | -9% | 2% | i | ? | i | · | · | ·
c1ccc(-c2cnc(Nc3ccc4c(c3)OCCO4)c3c2CCO3)cc1 | ? | ? | 4%[88.5 µM] | ? | 2.8µM* | 13%[49.3 µM] | 11%[49.3 µM] | 16µM*
